Experimental findings from the OligoGym collection are described below.
Further: reference of the scale not given here.

In one assay the target is ZNF543. The assay can be described thus: pooled miR-30 sensor sort-seq; sequence = guide strand. Conditions: shRNA.
With TGTAGTGTCGAATGAAACCTGG, the sensor-assay potency score (higher = more potent) was -0.172.

For the sequence TAGGAATTTTTCTCTTCGCGAA, the sensor-assay potency score (higher = more potent) was -0.467.

For TTCTTTTTAAACACTTTCCCGC, the sensor-assay potency score (higher = more potent) is -0.356.

TTGTACATACACCATCATCTGA: the sensor-assay potency score (higher = more potent) is -0.467.

Regarding TTCAGAACTCATTTTCTCCAGC, the sensor-assay potency score (higher = more potent) is 0.596.

In turn, TTTCACTCCAGTGTGAATCTGT yielded a sensor-assay potency score (higher = more potent) of 0.767.

Turning to TCTTTGTACATACACCATCATC, the sensor-assay potency score (higher = more potent) was -1.6.

The sequence TTCTGTTGAAACTTGTTTCTGT came in with a sensor-assay potency score (higher = more potent) of 0.852.

On to TTTTTAAACACTTTCCCGCATT, for which the sensor-assay potency score (higher = more potent) was -0.669.

As for TTCACTTGAGTGTGAATCCGTT, the sensor-assay potency score (higher = more potent) is -0.0362.

Consider TTCTGTGTAATCTTTGTACATA, for which the sensor-assay potency score (higher = more potent) was -0.793.

Consider TAATCTTTGTACATACACCATC, for which the sensor-assay potency score (higher = more potent) was -0.698.

For another assay, the target named is ZNF548. The description is as above. Conditions: shRNA.
For the sequence TGTCTAACAAATGTGGAGCTGT, the sensor-assay potency score (higher = more potent) was 0.213.

With TAACCTCTGACACTCCTACAGA, the sensor-assay potency score (higher = more potent) was -0.754.

Regarding AATTCCATTGTGCTCAACCAGG, the sensor-assay potency score (higher = more potent) was -1.53.

Turning to TCAACAAATGAATAGCTGCAGG, the sensor-assay potency score (higher = more potent) was -0.782.

Regarding ATTTGTAATCATTTTGTCCAGT, the sensor-assay potency score (higher = more potent) is -0.192.
